Test results taken from PubChem BioAssay (EPA / NIEHS).
Activity calls are given as the source filed them. How the source made its calls: active means hit-call score of the fitted dose curve at least 0.9, where 1 is the maximum; inactive means score below 0.9.

Key:
[1] = ATG_ISRE_CIS: Attagene CIS-FACTORIAL HepG2 Assay for human Interferon Regulatory Factor 1 (IRF1) binding to an Interferon-Stimulated Response Element (ISRE) (AID 2282948); conditions: HepG2 ISRE cis-reporter (Attagene), mRNA transcription readout; actives raise or lower the signal
Outline: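 Quantitation relies on labelled RT-PCR fragments separated by capillary electrophoresis. Human HepG2 cells bearing cis-promoter reporter constructs were treated 24 h; DMSO served as baseline for bidirectional fitting.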

[2] = ATG_M_32_CIS: Attagene CIS-FACTORIAL HepG2 Assay for M32 Transcription Factor (Internal Marker) (AID 2282949); conditions: HepG2 Attagene cis-factorial M32 reporter, mRNA; actives raise or lower the signal;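 further: background control marker of the multiplexed CIS panel rather than a real target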
Outline: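 Fluorescent capillary electrophoresis peaks of HpaI-digested, FAM-labelled RT-PCR reporter products give the signal. Source: transiently transfected human liver HepG2 cells, 24 h after chemical dosing; bidirectional fitting against DMSO.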

[3] = ATG_M_06_CIS: Attagene CIS-FACTORIAL HepG2 Assay for M06 Transcription Factor (Internal Marker) (AID 2282950); conditions: HepG2 Attagene CIS-FACTORIAL M06 internal marker reporter; actives raise or lower the signal
Outline: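 Internal background marker within multiplexed cis-reporter HepG2 system. Cells transiently transfected, dosed 24 h; reporter mRNA measured by RT-PCR, HpaI digestion and capillary electrophoresis. Bidirectional fit relative to DMSO.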

[4] = biological target: Hypoxia-inducible factor 1-alpha (Homo sapiens) (UniProt Q16665); assay: ATG_HIF1a_CIS: Attagene CIS-FACTORIAL HepG2 Assay for human Hypoxia Inducible Factor 1 (HIF1A) (AID 2282951); conditions: HepG2 Attagene cis-factorial HIF1a reporter transcription; actives raise or lower the signal
Hypoxia-inducible factor 1-alpha (Homo sapiens), sequence (Q16665 whole entry, looked up): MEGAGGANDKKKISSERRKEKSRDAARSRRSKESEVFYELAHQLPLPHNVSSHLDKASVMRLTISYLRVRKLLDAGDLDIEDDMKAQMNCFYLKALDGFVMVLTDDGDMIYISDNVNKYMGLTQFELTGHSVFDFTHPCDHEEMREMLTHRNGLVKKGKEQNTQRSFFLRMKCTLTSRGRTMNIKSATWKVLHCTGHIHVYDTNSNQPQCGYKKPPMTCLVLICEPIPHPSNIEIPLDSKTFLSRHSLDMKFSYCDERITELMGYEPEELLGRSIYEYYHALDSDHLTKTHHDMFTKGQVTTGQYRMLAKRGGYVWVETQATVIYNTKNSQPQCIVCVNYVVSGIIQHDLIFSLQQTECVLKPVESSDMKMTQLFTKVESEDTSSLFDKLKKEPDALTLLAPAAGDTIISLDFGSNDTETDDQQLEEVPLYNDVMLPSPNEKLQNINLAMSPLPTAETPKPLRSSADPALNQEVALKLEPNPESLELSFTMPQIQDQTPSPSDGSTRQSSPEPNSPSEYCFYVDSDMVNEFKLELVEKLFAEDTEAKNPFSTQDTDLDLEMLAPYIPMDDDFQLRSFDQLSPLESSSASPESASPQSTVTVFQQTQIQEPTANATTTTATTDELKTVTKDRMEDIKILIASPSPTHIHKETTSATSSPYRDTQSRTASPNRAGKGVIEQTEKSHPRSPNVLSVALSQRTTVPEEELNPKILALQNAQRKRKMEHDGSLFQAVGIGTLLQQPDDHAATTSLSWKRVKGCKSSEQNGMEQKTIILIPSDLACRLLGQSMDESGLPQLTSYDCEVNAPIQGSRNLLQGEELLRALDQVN
Outline: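 After 24 h chemical exposure of reporter-transfected HepG2 cells, reporter cDNA was PCR-amplified, labelled by 6-FAM primer extension (2 min 95 C, 20 s 68 C, 10 min 72 C), HpaI-cut (2 h, 37 C) and analysed by CE.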

[5] = biological target: Hepatocyte nuclear factor 6 (Homo sapiens) (UniProt Q9UBC0); assay: ATG_HNF6_CIS: Attagene CIS-FACTORIAL HepG2 Assay for human Hepatocyte Nuclear Factor 6 (HNF6) (AID 2282952); conditions: HepG2 Attagene cis-factorial HNF6 reporter transcription; actives raise or lower the signal
Hepatocyte nuclear factor 6 (Homo sapiens), sequence (Q9UBC0 whole entry, looked up, the tested form may be a part): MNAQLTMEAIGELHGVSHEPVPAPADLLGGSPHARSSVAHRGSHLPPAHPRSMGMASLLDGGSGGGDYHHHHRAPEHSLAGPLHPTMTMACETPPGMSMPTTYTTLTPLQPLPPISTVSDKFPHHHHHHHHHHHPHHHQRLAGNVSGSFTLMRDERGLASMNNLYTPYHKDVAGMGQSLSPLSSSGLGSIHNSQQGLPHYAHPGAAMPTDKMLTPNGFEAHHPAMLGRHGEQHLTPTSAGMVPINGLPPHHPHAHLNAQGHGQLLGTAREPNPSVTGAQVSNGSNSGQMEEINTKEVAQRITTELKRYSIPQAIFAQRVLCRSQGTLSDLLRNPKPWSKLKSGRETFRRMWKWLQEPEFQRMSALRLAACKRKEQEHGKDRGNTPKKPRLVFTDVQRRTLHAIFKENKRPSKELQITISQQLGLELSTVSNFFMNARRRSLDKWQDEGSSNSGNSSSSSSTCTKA
Outline: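 HepG2 cells transiently transfected with cis-element-driven multiplexed reporter units measuring endogenous transcription factor activity. After 24 h exposure, reporter mRNA quantified by RT-PCR, FAM-labelled fragments and capillary electrophoresis; bidirectional fitting versus DMSO.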

[6] = biological target: Heat shock factor protein 1 (Homo sapiens) (UniProt Q00613); assay: ATG_HSE_CIS: Attagene CIS-FACTORIAL HepG2 Assay for human Heat Shock Transcription Factor 1 (HSE) (AID 2282953); conditions: HepG2 HSE cis-reporter, Attagene RNA transcription; actives raise or lower the signal
Heat shock factor protein 1 (Homo sapiens), sequence (Q00613 whole entry, looked up): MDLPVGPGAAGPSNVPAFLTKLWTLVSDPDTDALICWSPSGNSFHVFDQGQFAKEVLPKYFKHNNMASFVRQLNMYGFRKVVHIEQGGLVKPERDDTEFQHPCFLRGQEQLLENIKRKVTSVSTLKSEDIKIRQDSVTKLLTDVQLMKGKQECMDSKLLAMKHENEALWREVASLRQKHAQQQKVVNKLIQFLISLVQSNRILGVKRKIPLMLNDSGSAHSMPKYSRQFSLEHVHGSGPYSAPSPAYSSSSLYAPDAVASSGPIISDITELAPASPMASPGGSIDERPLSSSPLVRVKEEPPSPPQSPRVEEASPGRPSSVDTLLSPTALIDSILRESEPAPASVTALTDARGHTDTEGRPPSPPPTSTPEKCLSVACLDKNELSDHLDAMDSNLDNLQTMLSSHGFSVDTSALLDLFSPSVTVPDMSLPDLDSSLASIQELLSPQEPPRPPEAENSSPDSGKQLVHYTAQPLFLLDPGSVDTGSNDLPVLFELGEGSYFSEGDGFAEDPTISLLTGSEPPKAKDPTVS
Outline: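 HepG2 cells transfected with cis-promoter reporter units sensing endogenous transcription factor activity; reporter mRNA quantified 24 h post-dose by RT-PCR and capillary electrophoresis of 6-FAM-labelled products. Bidirectional fitting against DMSO.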

[7] = ATG_PBREM_CIS: Attagene CIS-FACTORIAL HepG2 Assay for human Phenobarbital-responsive Enhancer Module (PBREM) (AID 2282955); conditions: HepG2 PBREM cis-reporter, Attagene multiplexed transcription; actives raise or lower the signal
Outline: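 Measures endogenous factor action on a phenobarbital-responsive enhancer module. HepG2 transiently carrying cis reporters, 24 h treatment, mRNA read-out by RT-PCR plus capillary electrophoresis.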

[8] = biological target: Paired box protein Pax-6 (Homo sapiens) (UniProt P26367); assay: ATG_Pax6_CIS: Attagene CIS-FACTORIAL HepG2 Assay for human Paired Box 6 (PAX6) (AID 2282956); conditions: HepG2 CIS-FACTORIAL PAX6 reporter transcription, RNA readout; actives raise or lower the signal
Paired box protein Pax-6 (Homo sapiens), sequence (P26367 whole entry, looked up): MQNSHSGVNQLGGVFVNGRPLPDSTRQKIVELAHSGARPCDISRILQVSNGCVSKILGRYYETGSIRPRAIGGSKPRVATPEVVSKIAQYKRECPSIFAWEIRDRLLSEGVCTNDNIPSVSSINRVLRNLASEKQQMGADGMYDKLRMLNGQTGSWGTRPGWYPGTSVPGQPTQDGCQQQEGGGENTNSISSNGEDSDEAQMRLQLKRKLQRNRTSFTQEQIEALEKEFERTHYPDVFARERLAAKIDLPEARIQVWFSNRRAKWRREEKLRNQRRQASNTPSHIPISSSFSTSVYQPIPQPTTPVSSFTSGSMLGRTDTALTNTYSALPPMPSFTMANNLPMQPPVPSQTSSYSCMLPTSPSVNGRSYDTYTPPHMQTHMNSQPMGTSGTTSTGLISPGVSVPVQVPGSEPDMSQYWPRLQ
Outline: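 After twenty-four hours of chemical exposure, transfected HepG2 cells are harvested for RNA. Cis-promoter reporter transcripts are amplified, fluorescently labelled and sized by capillary electrophoresis, with gain and loss of signal scored against DMSO.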

[9] = ATG_PXRE_CIS: Attagene CIS-FACTORIAL HepG2 Assay for human Pregnane X Receptor Element (PXRE) (AID 2282957); conditions: HepG2 Attagene CIS-FACTORIAL PXRE reporter, mRNA; actives raise or lower the signal
Outline: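 HepG2 cells transiently transfected with cis-element-driven multiplexed reporter units; after 24 h chemical exposure, reporter mRNA measured by RT-PCR, 6-FAM labelling, HpaI digestion and capillary electrophoresis. Bidirectional fitting relative to DMSO.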

[10] = ATG_PPRE_CIS: Attagene CIS-FACTORIAL HepG2 Assay for human Peroxisome Proliferator-activated Response Element (PPRE) (AID 2282958); conditions: HepG2 PPRE cis-element reporter, Attagene transcription factor profiling; actives raise or lower the signal
Outline: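 PPRE activity in HepG2: transient cis-reporter transfection, 24 h compound incubation, reporter mRNA by RT-PCR and CE fluorescence; gain/loss fitted against DMSO.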

[11] = ATG_RORE_CIS: Attagene CIS-FACTORIAL HepG2 Assay for human RAR-related Orphan Receptor Element (RORE) (AID 2282959); conditions: HepG2 Attagene cis-factorial RORE reporter, mRNA; actives raise or lower the signal
Outline: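 A 24-hour exposure of transfected HepG2 hepatoma cells precedes RNA isolation and reporter RT-PCR. Labeled products are digested with HpaI and resolved by capillary electrophoresis, with gain or loss of signal scored relative to DMSO.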

[12] = ATG_Sox_CIS: Attagene CIS-FACTORIAL HepG2 Assay for human SRY-box transcription factor (SOX) (AID 2282960); conditions: HepG2 Attagene cis-factorial SOX reporter, mRNA; actives raise or lower the signal
Outline: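 HepG2, cis reporter units, 24 h exposure. Reporter mRNA: RT-PCR → FAM labelling → HpaI → CE fluorescence. Bidirectional fit vs DMSO.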

[13] = biological target: Transcription factor Sp1 (Homo sapiens) (UniProt P08047); assay: ATG_Sp1_CIS: Attagene CIS-FACTORIAL HepG2 Assay for human Specificity Protein 1 (Sp1) (AID 2282961); conditions: HepG2 Sp1 cis-reporter transcription, actives raise or lower the signal
Transcription factor Sp1 (Homo sapiens), sequence (P08047 whole entry, looked up, the tested form may be a part): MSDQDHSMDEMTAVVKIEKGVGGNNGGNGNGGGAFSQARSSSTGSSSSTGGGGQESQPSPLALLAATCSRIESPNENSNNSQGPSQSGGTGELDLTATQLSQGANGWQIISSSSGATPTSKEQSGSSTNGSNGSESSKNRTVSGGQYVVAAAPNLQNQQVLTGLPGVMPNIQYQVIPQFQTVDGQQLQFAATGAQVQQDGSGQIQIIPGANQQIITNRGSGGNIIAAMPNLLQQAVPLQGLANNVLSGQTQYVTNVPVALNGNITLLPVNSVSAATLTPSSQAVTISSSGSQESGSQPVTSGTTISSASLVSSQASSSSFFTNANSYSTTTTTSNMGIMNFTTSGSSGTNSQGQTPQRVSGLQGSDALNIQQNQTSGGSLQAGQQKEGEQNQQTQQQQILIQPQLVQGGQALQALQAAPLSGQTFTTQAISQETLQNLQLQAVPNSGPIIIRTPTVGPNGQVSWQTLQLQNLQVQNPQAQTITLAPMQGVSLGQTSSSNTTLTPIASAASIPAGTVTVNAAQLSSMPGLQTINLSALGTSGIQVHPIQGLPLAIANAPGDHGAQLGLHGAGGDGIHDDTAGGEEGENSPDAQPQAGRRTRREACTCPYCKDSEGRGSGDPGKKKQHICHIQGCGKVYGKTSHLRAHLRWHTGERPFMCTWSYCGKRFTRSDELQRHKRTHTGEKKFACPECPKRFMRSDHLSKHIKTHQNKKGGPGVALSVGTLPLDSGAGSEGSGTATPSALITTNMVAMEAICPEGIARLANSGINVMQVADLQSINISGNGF
Outline: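 Liver-derived HepG2 cells, cis-element reporter library, 24 h treatment; RNA isolated, cDNA amplified with reporter-specific primers, FAM-labeled fragments sized on capillary analyzer. DMSO baseline, bidirectional curve fit.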

[14] = ATG_SREBP_CIS: Attagene CIS-FACTORIAL HepG2 Assay for human Sterol Regulatory Element Binding (SREBP) (AID 2282962); conditions: HepG2 Attagene cis-factorial SREBP reporter, mRNA; actives raise or lower the signal
Outline: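 Twenty-four hours after chemical dosing of transfected HepG2 cultures, reporter RNA was converted to cDNA, amplified, end-labelled with 6-FAM and resolved by capillary electrophoresis. Responses were fitted relative to DMSO.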

[15] = biological target: Signal transducer and activator of transcription 3 (Homo sapiens) (UniProt P40763); assay: ATG_STAT3_CIS: Attagene CIS-FACTORIAL HepG2 Assay for human Signal Transducer and Activator of Transcription 3 (STAT3) (AID 2282963); conditions: HepG2, Attagene cis-factorial STAT3 reporter transcription; actives raise or lower the signal
Signal transducer and activator of transcription 3 (Homo sapiens), sequence (P40763 whole entry, looked up): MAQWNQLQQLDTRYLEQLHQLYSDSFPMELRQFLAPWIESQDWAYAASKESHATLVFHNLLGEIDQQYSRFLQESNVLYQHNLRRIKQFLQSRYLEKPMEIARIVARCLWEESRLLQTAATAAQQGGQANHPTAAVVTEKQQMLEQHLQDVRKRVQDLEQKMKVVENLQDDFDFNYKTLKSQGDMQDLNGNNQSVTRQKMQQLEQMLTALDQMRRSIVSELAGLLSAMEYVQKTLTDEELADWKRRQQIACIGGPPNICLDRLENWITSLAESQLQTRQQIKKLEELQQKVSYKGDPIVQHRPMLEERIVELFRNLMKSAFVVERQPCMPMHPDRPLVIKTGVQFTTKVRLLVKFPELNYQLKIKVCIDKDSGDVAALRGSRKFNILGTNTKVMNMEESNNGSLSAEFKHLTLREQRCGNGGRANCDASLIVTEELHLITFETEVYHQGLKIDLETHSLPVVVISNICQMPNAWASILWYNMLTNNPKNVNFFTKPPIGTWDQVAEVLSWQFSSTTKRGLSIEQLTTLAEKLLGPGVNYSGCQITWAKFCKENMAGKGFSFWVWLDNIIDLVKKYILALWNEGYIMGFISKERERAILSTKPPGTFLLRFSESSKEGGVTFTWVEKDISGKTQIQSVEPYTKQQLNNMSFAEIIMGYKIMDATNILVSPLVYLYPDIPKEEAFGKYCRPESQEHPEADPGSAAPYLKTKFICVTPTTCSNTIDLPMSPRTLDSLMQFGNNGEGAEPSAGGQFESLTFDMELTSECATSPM
Outline: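 Transcript-level reporter assay. HepG2 transient MRTU transfection, 24 h exposure, fluorescence detection after RT-PCR and CE; DMSO baseline.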

[16] = ATG_TA_CIS: Attagene CIS-FACTORIAL HepG2 Assay for human TA Basal Promoter (AID 2282964); conditions: HepG2 Attagene CIS-factorial TA basal promoter reporter; actives raise or lower the signal
Outline: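 HepG2 cells transiently transfected with multiple reporter units under cis promoter elements, reporting endogenous transcription factor activity; this endpoint tracks the TA basal promoter as background control. Reporter mRNA after 24 h dosing measured by RT-PCR/capillary electrophoresis; bidirectional fits versus DMSO.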

[17] = ATG_MRE_CIS: Attagene CIS-FACTORIAL HepG2 Assay for human Metal Responsive Element (MRE) (AID 2282954); conditions: HepG2 MRE cis-reporter transcription, Attagene multiplex; actives raise or lower the signal
Outline: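 Step one: transfect HepG2 with cis-regulated reporter units. Step two: dose 24 h. Step three: isolate RNA, RT-PCR, 6-FAM label, HpaI digest, capillary electrophoresis. Fit bidirectionally to DMSO.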

[18] = ATG_TCF_b_cat_CIS: Attagene CIS-FACTORIAL HepG2 Assay for human T-Cell-Factor with beta-catenin (TCF/b-cat) (AID 2282965); conditions: HepG2 TCF/beta-catenin cis-reporter transcription, actives raise or lower the signal
Outline: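 HepG2 cells transiently transfected with multiple cis-promoter-regulated reporter transcription units, so endogenous transcription factor activity is measured. Reporter mRNA read 24 hours after dosing by RT-PCR, fluorescent labelling and capillary electrophoresis; bidirectional fitting against DMSO.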

Measured: AC50

Cc1cc(Cl)ccc1O[C@H](C)C(=O)O
active: [10] 28.7 µM | [15] 100 µM
not listed: [17] | [18]
inactive: all other assays above

O=[N+]([O-])c1ccc(O)c([N+](=O)[O-])c1
not listed: [10]
inactive: all other assays above

C=CC#N
not listed: [2] | [10] | [18]
inactive: all other assays above

CCOP(=S)(OCC)SCSP(=S)(OCC)OCC
active: [7] 1.06 µM | [9] 0.192 µM
not listed: [2] | [17] | [18]
inactive: all other assays above

C=CCc1ccc(OC)cc1
active: [9] 26.6 µM
not listed: [2]
inactive: all other assays above

O=C(O)C(Cl)(Cl)Cl
not listed: [9] | [18]
inactive: all other assays above

CCC[CH2][Sn]([CH2]CCC)([CH2]CCC)[O]C(=O)c1ccccc1
active: [10] 0.0115 µM
not listed: [6] | [7] | [11] | [12]
inactive: all other assays above

C1CCC(NC2CCCCC2)CC1
active: [9] 16.7 µM
not listed: [7] | [12]
inactive: all other assays above
